Measured values reported in the supplement of paper PMC11026393.

System: SH-SY5Y
Assay: difference in mean normalized H2B-mRuby nuclear fluorescence intensity relative to DMSO control (normalized intensity difference (DMSO = 0)); higher = stronger increase in transgene reporter fluorescence
Conditions: 24 h
Experimental: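 Cancer cell lines stably expressing H2B-mRuby2 from a lentiviral PGK promoter were treated with each drug for 24 h and imaged on a Leica DMI8 (ex 541-551 / em 565-605 nm). Nuclei were segmented in CellProfiler. The value is the difference in mean per-nucleus normalized H2B-mRuby intensity versus DMSO-treated cells (about 3 repeats x 4 fields). Doxorubicin is itself fluorescent. Dasatinib is in nM.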

## COc1cc([C@@H]2c3cc4c(cc3[C@@H](O[C@@H]3O[C@@H]5CO[C@@H](C)O[C@H]5[C@H](O)[C@H]3O)[C@H]3COC(=O)[C@H]23)OCO4)cc(OC)c1O (concentration unit: uM)
concentration: 1
  difference: 0.0162
concentration: 2.5
  difference: 0.042
concentration: 5
  difference: 0.0775
concentration: 10
  difference: 0.0738
concentration: 20
  difference: 0.0983

## COc1cc2ncnc(Nc3ccc(F)c(Cl)c3)c2cc1OCCCN1CCOCC1 (concentration unit: uM)
concentration: 1
  difference: 0.0355
concentration: 2.5
  difference: 0.0288
concentration: 5
  difference: 0.0297
concentration: 10
  difference: 0.0546
concentration: 20
  difference: 0.086

## Nc1ncn([C@@H]2O[C@H](CO)[C@@H](O)[C@H]2O)c(=O)n1 (concentration unit: uM)
concentration: 1
  difference: 0.0451
concentration: 2.5
  difference: 0.0373
concentration: 5
  difference: 0.0486
concentration: 10
  difference: 0.0991
concentration: 20
  difference: 0.0901

## Cc1[nH]c2ccccc2c1CCNCc1ccc(/C=C/C(=O)NO)cc1 (concentration unit: nM)
concentration: 10
  difference: 0.13
concentration: 50
  difference: 0.783
concentration: 100
  difference: 1.09
concentration: 250
  difference: 1.19
concentration: 500
  difference: 1.16

## Cc1nc(Nc2ncc(C(=O)Nc3c(C)cccc3Cl)s2)cc(N2CCN(CCO)CC2)n1 (concentration unit: nM)
concentration: 25
  difference: 0.0391
concentration: 100
  difference: 0.111
concentration: 250
  difference: 0.137
concentration: 1000
  difference: 0.178
concentration: 2500
  difference: 0.156

## COc1cccc2c1C(=O)c1c(O)c3c(c(O)c1C2=O)C[C@@](O)(C(=O)CO)C[C@@H]3O[C@H]1C[C@H](N)[C@H](O)[C@H](C)O1 (concentration unit: nM)
concentration: 25
  difference: -0.0232
concentration: 100
  difference: 0.0095
concentration: 250
  difference: 0.0862
concentration: 1000
  difference: 0.155
concentration: 2500
  difference: 0.202
